{"source": "PubChem BioAssay AID540364", "about": "(The Scripps Research Institute Molecular Screening Center, 2011)", "note": "About 2,000 (0.56%) of roughly 360,000 compounds were called active. What follows is part of a selection rich in actives, with near analogues and random picks from the rest. Values without a mark were called inactive.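 Rule for the calls: active = activation above the average of all compounds screened plus 3 SD, cutoff fixed separately per campaign (cut at about 7.5% in these data); inactive = the rest.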"}
{"assay": "FXN promoter activators, primary screen, cell-based, luciferase luminescence, HEK293 lucGAA850 (AID 540364);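 note: 0% = DMSO wells and 100% = 10 µM SAHA wells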", "details": "HEK293 lucGAA850 FXN promoter luciferase reporter, 24 h; at 6 µM; hits give high values; percent of 10 µM SAHA response"}
{"smiles": "COc1ccc(NS(=O)(=O)c2ccc3oc(SCC(N)=O)nc3c2)cc1", "activation": "-1.75%"}
{"smiles": "O=C(CCC(=O)Nc1ccccc1)N/N=C/c1ccccc1F", "activation": "0.15%"}
{"smiles": "CCOC(=O)[C@@H]1[C@H]2COc3ccc(Br)cc3[C@H]2N2C(=O)N(c3ccc(C)cc3)C(=O)[C@@]12C", "activation": "0.65%"}
{"smiles": "Cn1cc(S(=O)(=O)NC(c2ccccc2)c2ccccc2)c(=O)n(C)c1=O", "activation": "-1.45%"}
{"smiles": "COc1ccccc1N1CCN(C(=O)c2cc(-c3ccc(Br)cc3)on2)CC1", "activation": "17.8% (active)"}
{"smiles": "COc1ccc(N2C(=O)CNC2=S)cc1", "activation": "-3.02%"}
{"smiles": "CCOc1ccc(NC(=O)CN(C)C(=O)COc2cccc(CC)c2)cc1OCC", "activation": "0.68%"}
{"smiles": "CC(C)(C)C(=O)c1cnc(Nc2ccccc2)s1", "activation": "8.7% (active)"}
{"smiles": "CSc1ccccc1-c1nnc(-c2ccc(Cl)cc2)o1", "activation": "5.35%"}
{"smiles": "CC(Sc1nc2c([nH]c3ccccc32)c(=O)n1C)c1ccccc1", "note": "(stereo not given)", "activation": "13.8% (active)"}
{"smiles": "COc1ccc(C2Nc3ccccc3C(=O)N2c2ccc(Cl)cc2)cc1Cn1cc([N+](=O)[O-])cn1", "note": "(stereo not given)", "activation": "10.7% (active)"}
{"smiles": "Cc1ccc(N2C(=O)N3[C@@H]4c5ccccc5OC[C@@H]4[C@@H](c4ccccc4)[C@@]3(C)C2=O)cc1", "activation": "-0.85%"}
{"smiles": "COc1ccc(C(C)(O)c2nc(-c3ccc(C)c(C)c3)cs2)cc1", "note": "(stereo not given)", "activation": "0.79%"}
{"smiles": "CC(=O)c1ccc(NC(=O)CCc2nnc3ccc(NCc4ccco4)nn23)cc1", "activation": "3.69%"}
{"smiles": "O=C(/C=C/Sc1ncn[nH]1)c1ccc(Cl)cc1", "activation": "23.3% (active)"}
{"smiles": "CC[C@]12c3[nH]c4ccc(Cl)cc4c3CCN1C(=O)[C@@H](CC(=O)NCCCOC)C[C@@H]2C(=O)N1CCN(C(=O)C2CC2)CC1", "activation": "-1.48%"}
{"smiles": "COc1ccccc1C1=CC(=O)CCC1", "activation": "-2.28%"}
{"smiles": "O=C(N[C@H]1C/C=C\\C(c2cccc(F)c2)N(Cc2ccccc2)C(=O)C1)OCC1c2ccccc2-c2ccccc21", "note": "(stereo not given in full)", "activation": "-2.16%"}
{"smiles": "O=C(CC1C(=O)NCCN1C(=O)c1ccc([N+](=O)[O-])cc1)Nc1cccc(Cl)c1", "note": "(stereo not given)", "activation": "0.62%"}
{"smiles": "c1ccc2c(c1)OCC(c1nn3cnnc3s1)O2", "note": "(stereo not given)", "activation": "3.93%"}
{"smiles": "COc1cc(OC)cc(C(=O)NCCCn2ccnc2)c1", "activation": "1.13%"}
{"smiles": "Nc1cccc(-c2cc(-c3ccccc3)nc(-c3cccc(N)c3)n2)c1", "activation": "1.48%"}
{"smiles": "COc1ccc(C)cc1NC(=O)CSc1nc(SC)ns1", "activation": "-0.57%"}
{"smiles": "CN(Cc1ccccc1)C(=O)C1CCCN(c2ncnc3c2nc2n3CCCCC2)C1", "note": "(stereo not given)", "activation": "1.56%"}
{"smiles": "Cc1ccc(S(=O)(=O)N(C)c2nc3ccccc3n3c(C(C)C)nnc23)cc1", "activation": "5.84%"}
{"smiles": "CC(=O)c1ccc(-c2cnc3c(NC=O)cc(-c4cccc(NS(C)(=O)=O)c4)cn23)cc1", "activation": "-2.27%"}
{"smiles": "COc1cccc(OC)c1C(=O)Nc1ccc(Cc2ccncc2)cc1", "activation": "3.03%"}
{"smiles": "CCCNC(=O)CCc1c(C)nc2c(c(C)nn2-c2ccc(C)cc2)c1C", "activation": "0.2%"}
{"smiles": "Cc1ccc(C(=O)N/C(=C/c2cccs2)C(=O)NCC2CCCO2)cc1", "note": "(stereo not given)", "activation": "0.61%"}
{"smiles": "CC(C)(C)N1C(=O)[C@H]2[C@@H](c3ccc(Br)cc3)N3C(=O)N(c4cccc(Cl)c4)C(=O)[C@@]3(C)[C@H]2C1=O", "activation": "14.1% (active)"}
{"smiles": "COc1ccc(-c2csc(Cc3nc(O)cs3)n2)cc1", "activation": "21.7% (active)"}
{"smiles": "CCOc1cc(/C=C2\\SC(N3CCCCC3)=NC2=O)ccc1O", "activation": "1.52%"}
{"smiles": "Cc1cc(C(=O)NCCc2ccc(Cl)cc2)c(C)o1", "activation": "3.56%"}
{"smiles": "COc1ccc(OC)c(NC(=O)c2cnn(-c3ccccc3Cl)c2NC(=O)c2ccco2)c1", "activation": "2.28%"}
{"smiles": "COc1ccc2[nH]c3nc(SCC(=O)NC4CC4)nnc3c2c1", "activation": "0.57%"}
{"smiles": "C=C1c2c(Cl)ccc(O)c2C(O)=C2C(=O)[C@]3(O)C(O)=C(C(N)=O)C(=O)[C@@H](N(C)C)[C@@H]3[C@@H](O)C12", "note": "(stereo not given in full)", "activation": "13.5% (active)"}
{"smiles": "COc1ccc(-c2cc(C(=O)NCCCN3CCCC3=O)c3ccccc3n2)cc1OC", "activation": "0.37%"}
{"smiles": "COc1ccc(C2NC(=O)C(=O)/C2=C(\\O)c2ccc(Cl)cc2)cc1OC", "note": "(stereo not given)", "activation": "-0.36%"}
{"smiles": "Cc1noc(C)c1-c1ccc(C(=O)NCc2ccncc2)c2occc12", "activation": "3.59%"}
{"smiles": "COc1ccc(CNC(=O)c2c(C)cc(=O)oc2C)cc1OC", "activation": "-0.25%"}
{"smiles": "CCCCN(CC(=O)NC(C)(C)C)C(=O)C(=O)Nc1ccc2c(c1)OCCO2", "activation": "0.41%"}
{"smiles": "N#CC1=C(SCc2ccc(C#N)cc2)N=C(N)C(c2nc(-c3ccccc3)cs2)C12CCCCC2", "note": "(stereo not given)", "activation": "9.79% (active)"}
{"smiles": "CC(OC(=O)CCC(=O)c1ccccc1)C(=O)Nc1ccc(F)cc1", "note": "(stereo not given)", "activation": "0.37%"}
{"smiles": "O=C(N/N=C\\c1cc2c(cc1Cl)OCO2)c1ccc(Br)s1", "activation": "1.53%"}
{"smiles": "Cc1ccc(CN(C(=O)c2sc3ccccc3c2Cl)C2CCS(=O)(=O)C2)cc1", "note": "(stereo not given)", "activation": "1.1%"}
{"smiles": "Cc1ccc(O/C=C2\\OC(=O)c3ccccc32)cc1", "activation": "-0.57%"}
{"smiles": "CC1C/C(=N/NC(=O)c2cccs2)CC(C)(C)C1", "note": "(stereo not given)", "activation": "2.63%"}
{"smiles": "CN(C)CCNC(=O)c1ccc(Cl)c2cc3ccccc3nc12", "activation": "22.7% (active)"}
{"smiles": "O=S(=O)(c1ccc(F)cc1)N1CCN(C(=S)NC2CCCC2)CC1", "activation": "3.66%"}
{"smiles": "Cc1cccc([C@@H]2[C@@H]3C(=O)N(Cc4ccccc4)C(=O)[C@@H]3[C@]3(C)C(=O)N(c4ccc(Br)cc4)C(=O)N23)c1", "activation": "4.94%"}
